Reference: PubChem BioAssay (NCATS)
Inconclusive results are not listed. Where a call stands in place of a potency, no number is given. Unmarked numbers belong to inactive results. Calls of active or inactive are those of the source. Calls follow the shape of the dose curve; as a rule, active = well fitted cell-killing curve with a large enough effect; inconclusive = small, poorly fitted or top-dose-only effect, or effect the other way; inactive = no such curve, though single readings can be large or run the other way.

How the values were obtained:
[1] = Viability qHTS for spleen associated tyrosine kinase inhibitor (SYKi) naive MV4-11 cells (AID 1963823); also: nearly all actives have a fitted effect of over 40% in size
Procedure, shortened: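 SYKi-naive MV4-11 AML cells, 500 per well, were exposed to library compounds for 72 hr at 37 C, 5% CO2. Viability was then read by CellTiter-Glo luminescence after 10 min at room temperature.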

[2] = Viability qHTS for spleen associated tyrosine kinase inhibitor (SYKi) drug resistant MV4-11 cells (AID 1963824); also: nearly all actives have a fitted effect of over 35% in size
Procedure, shortened: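 SYK inhibitor-resistant MV4-11 AML cells, 500 per well, added to predispensed compounds and incubated 72 hr at 37 C, 5% CO2. Viability measured by CellTiter-Glo luminescence after 10 min at room temperature.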
Potency is read from the fitted curve at half-maximal effect.

Row | SMILES | Potency [1] | Potency [2] | viability (% of control) [1] | viability, % of control [2]
1 | C=CC(=O)Nc1cc(-n2c(=O)ccc3cnc4ccc(-c5ccc(NS(C)(=O)=O)cc5)cc4c32)ccc1C | 1.16 µM (active) | 1.3 µM (active) | – | –
2 | COc1cc(/C=C/C(=O)OC2CC(OC(C)=O)C(OC(C)=O)C3C2CCC2C(=O)OC(c4ccoc4)CC23C)ccc1O[C@@H]1O[C@H](CO)[C@@H](O)[C@H](O)[C@H]1O (some centres undefined) | inactive | inactive | – | –
3 | O=C(OC[C@H]1O[C@H](O[C@]2(CO)O[C@H](CO)[C@@H](O)[C@@H]2O)[C@H](O)[C@@H](O)[C@@H]1O)c1ccc(O)cc1 | inactive | inactive | – | –
4 | CC(O)/C=C/C1C(C)C(O[C@@H]2O[C@H](CO)[C@@H](O)[C@H](O)[C@H]2O)C(O)CC1(C)C (some centres undefined) | inactive | inactive | – | –
5 | C[C@@H](O[C@H]1OCCN(Cc2n[nH]nc2CN(C)C)[C@H]1c1ccc(F)cc1)c1cc(C(F)(F)F)cc(C(F)(F)F)c1 | 10.3 µM (active) | 6.51 µM (active) | – | –
6 | COc1cc(C(C)=O)ccc1O[C@@H]1O[C@H](CO[C@@H]2OC[C@@H](O)[C@H](O)[C@H]2O)[C@@H](O)[C@H](O)[C@H]1O | inactive | inactive | – | –
7 | C[C@@H]1O[C@@H](O[C@H]2[C@H](OC(=O)[C@]34CCC(C)(C)C[C@H]3C3=CCC5[C@@]6(C)CC[C@H](O[C@@H]7O[C@H](CO[C@@H]8OC[C@H](O)[C@H](O)[C@H]8O[C@@H]8OC[C@@H](O)[C@H](O)[C@H]8O)[C@@H](O)[C@H](O)[C@H]7O)C(C)(C)C6CC[C@@]5(C)[C@]3(C)C[C@H]4O)O[C@H](CO)[C@@H](O)[C@@H]2O)[C@H](O[C@@H]2O[C@H](CO)[C@@H](O)[C@H](O)[C@H]2O)[C@H](O)[C@H]1O[C@@H]1OC[C@@H](O)[C@H](O[C@@H]2OC[C@@H](O)[C@H](O)[C@H]2O)[C@H]1O (some centres undefined) | – | – | 93.4% [at 4.97 µM] | 88.9% [at 4.97 µM]
8 | O=C(COc1ccc(C(=O)c2ccccc2)cc1)NC1CCN(Cc2ccccc2)CC1 | 9.2 µM (active) | 7.31 µM (active) | – | –
9 | CCN(CC)CCOc1ccc2c(c1)C(=O)c1cc(OCCN(CC)CC)ccc1-2 | 13.3 µM (active) | 9.44 µM (active) | – | –
10 | COc1cc(C2c3cc(O)c(OC)cc3CC(CO)C2CO)ccc1O (centres undefined) | inactive | inactive | – | –
11 | CC(C)C(C)C(O)C1CC23CC(=O)C4(O)C(=C2CCC3C1C)C=CC1(O)CC(O)CCC14C (centres undefined) | inactive | 7.09 µM (active) | – | –
12 | COc1cc(C2Oc3c(OC)cc(CCCO[C@@H]4O[C@H](CO)[C@@H](O)[C@H](O)[C@H]4O)cc3C2CO)ccc1O (some centres undefined) | inactive | inactive | – | –
13 | COC(=O)C1=CO[C@@H](O[C@@H]2O[C@H](CO)[C@@H](O)[C@H](O)[C@H]2O)[C@H]2[C@@H]1CC(OC)O[C@@H]2C (some centres undefined) | inactive | inactive | – | –
14 | CC(C)(C)c1cc(Br)cc([C@H](CC(=O)O)NC(=O)CNC(=O)c2cc(O)cc(NC3=NCC(O)CN3)c2)c1 (some centres undefined) | inactive | inactive | – | –
15 | C=C1C2CCC3CC2(CC(O)C2(O)C1CC(OC1OC(CO)C(O)C(O)C1O)C2(C)C)CC3(C)O (centres undefined) | inactive | inactive | – | –
16 | CC(C)=CCC[C@](C)(O)[C@H]1CC[C@]2(C)[C@@H]1[C@H](O)CC1[C@@]3(C)CC[C@H](O)C(C)(C)[C@@H]3[C@@H](O[C@@H]3O[C@H](CO)[C@@H](O)[C@H](O)[C@H]3O[C@@H]3O[C@H](CO)[C@@H](O)[C@H](O)[C@H]3O)C[C@]12C (some centres undefined) | inactive | inactive | – | –
17 | CC1=CC(=O)C(=C(C)C)CC2C(C)(O)CCC12O (centres undefined) | inactive | inactive | – | –
18 | COc1cc2nc(N3CCCC3)nc(NCCCCCN3CCCC3)c2cc1OC | 1.3 µM (active) | 2.59 µM (active) | – | –
19 | OC[C@H]1O[C@@H](OCCc2ccccc2)[C@H](O)[C@@H](O)[C@@H]1O | inactive | inactive | – | –
20 | C=CS(=O)(=O)NC1CCN(C(=O)CNc2cc(I)c(Cl)cc2OC)CC1 | 3.26 µM (active) | 2.06 µM (active) | – | –
21 | O=C1CC[C@@H](C(=O)N2CSC[C@H]2C(=O)O)N1 | inactive | inactive | – | –
22 | C[C@@H]1O[C@@H](O[C@H]2[C@H](OC(=O)[C@]34CCC(C)(C)C[C@H]3C3=CCC5[C@@]6(C)C[C@H](O)[C@H](O[C@@H]7O[C@H](CO)[C@@H](O)[C@H](O)[C@H]7O)[C@@](C)(CO)C6[C@H](O)C[C@@]5(C)[C@]3(C)CC4)OC[C@H](O)[C@@H]2O)[C@H](O)[C@H](O)[C@H]1O[C@@H]1OC[C@@H](O)[C@H](O[C@@H]2OC[C@](O)(CO)[C@H]2O)[C@H]1O (some centres undefined) | – | – | 85.2% [at 9.25 µM] | 102% [at 9.25 µM]
